Source: PubChem (National Center for Advancing Translational Sciences (NCATS))
Compounds with a hit are over-represented: about 0.5% of the library has one in this group of screens.
EPAC2 antagonist – qHTS for Antagonist of cAMP-regulated guanine nucleotide exchange factor 2 (EPAC2): primary screen; EPAC2 GEF exchange of Rap1B-BODIPY-GDP, fluorescence; hit rate 0.18% among 360,000; Potency, µM (series often up to 114 µM), for inactives: at the highest dose activity, negative = inhibition, usual class: inhibitors; further: potency means the concentration at half of the fitted maximal effect; on the % scale 0 is the no-effect control and ±100 the full control effect; nearly all actives have a fitted effect of over 45% in size
TSHR antagonist – Antagonists of the Thyroid Stimulating Hormone Receptor: HTS campaign. hit rate 0.2% among 330,000. activity change, negative = inhibition, % at 11.5 µM. Thyrotropin receptor (Homo sapiens), P16473. TSHR-expressing cells, TSH-stimulated cAMP HTRF, 2 h; hits give low values;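 active means activity change below a set negative limit, meaning inhibition stronger than a set level, cut at about -70% in these data; inconclusive means activity change between two set negative limits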; further: on the % scale 0 is the no-effect control and ±100 the full control effect
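TSHR-expressing cells were treated with compounds, then stimulated with TSH at EC80 (4nM final) for 2 hours at 37 deg C. Cellular cAMP was measured by HTRF competition between lysate cAMP and cAMP-d2 for a cryptate-labelled anti-cAMP antibody.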
PTHR1 agonist – qHTS for PTHR1 Agonists: Primary Screen; Parathyroid hormone/parathyroid hormone-related peptide receptor (Homo sapiens), Q03431; HEK293 GP2 PTHR1 cells, GloSensor cAMP luminescence, 1 h; Potency, µM (series often up to 115 µM), inactives show at the highest dose activation, hits mostly activators; hit rate 0.075% among 410,000; AID 743266, 2014; further: potency means the concentration at half of the fitted maximal effect; nearly all actives have a fitted effect of over 55% in size
Target sequence (Q03431 whole entry, looked up): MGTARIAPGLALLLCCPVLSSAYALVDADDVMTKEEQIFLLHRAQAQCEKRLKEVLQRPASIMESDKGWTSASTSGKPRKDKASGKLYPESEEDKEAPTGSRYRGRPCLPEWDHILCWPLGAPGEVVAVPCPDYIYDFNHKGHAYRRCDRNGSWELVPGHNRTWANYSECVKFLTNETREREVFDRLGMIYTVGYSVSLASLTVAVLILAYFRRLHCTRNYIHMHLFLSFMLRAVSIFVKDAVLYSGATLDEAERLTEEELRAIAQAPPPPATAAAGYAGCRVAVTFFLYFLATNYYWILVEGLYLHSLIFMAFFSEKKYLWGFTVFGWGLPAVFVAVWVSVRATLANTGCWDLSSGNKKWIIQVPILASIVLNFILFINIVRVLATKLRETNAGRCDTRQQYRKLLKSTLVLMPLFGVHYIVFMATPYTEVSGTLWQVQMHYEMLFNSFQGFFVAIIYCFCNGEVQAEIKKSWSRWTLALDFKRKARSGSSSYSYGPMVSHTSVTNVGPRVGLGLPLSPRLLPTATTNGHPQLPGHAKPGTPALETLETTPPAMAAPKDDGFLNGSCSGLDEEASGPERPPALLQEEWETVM
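HEK-293-derived GP2 cells expressing PTHR1 and a GloSensor cAMP reporter, 3,000/well, plated overnight, given luciferin plus IBMX (each 0.5 mM as added) for 1 h at 37 °C, then compound for 1 h at 37 °C. Luminescence was read after 15 min at room temperature.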
EPAC1 ag – qHTS for Agonist of cAMP-regulated guanine nucleotide exchange factor 3 (EPAC1): primary screen; hit rate 0.073% among 360,000; EPAC1 agonist qHTS, biochemical assay; response scale: 100% = response to 6.5 mM cAMP; Rap guanine nucleotide exchange factor 3 (Homo sapiens), O95398; AID 720707, 2013; Potency, µM (titrated, usually from 154 µM), without a hit: at the top dose activation, usual class: activators; further: potency means the concentration at half of the fitted maximal effect; nearly all actives have a fitted effect of over 60% in size
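Read-out is the fluorescence drop as BODIPY-GDP leaves Rap1B (480 nm excitation, 540 nm emission), recorded every 5 minutes over 30 minutes. Reactions held 100 nM EPAC1, 250 nM Rap1B–BODIPY-GDP and 50 uM GDP, with 6.5 mM cAMP setting full activation.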
EPAC1 antagonist – qHTS for Antagonist of cAMP-regulated guanine nucleotide exchange factor 3 (EPAC1): primary screen; Rap guanine nucleotide exchange factor 3 (Homo sapiens), O95398; EPAC1 GEF assay, Rap1b-BODIPY-GDP exchange fluorescence; Potency, µM (highest dose often 115 µM), inactives show at the top dose activity change, negative = inhibition, hits mostly inhibitors; hit rate 0.14% among 360,000; AID 720709, 2013;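 further: potency means the concentration at half of the fitted maximal effect; plate controls were vehicle for no effect and positive control for full effect; nearly all actives have a fitted effect of over 50% in size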
EPAC2 ag – qHTS for Agonist of cAMP-regulated guanine nucleotide exchange factor 4 (EPAC2): primary screen; hit rate 0.079% among 360,000; EPAC2 activation, biochemical qHTS; response scale: 100% = 6.5 mM cAMP response; Rap guanine nucleotide exchange factor 4 (Homo sapiens), Q8WZA2; Potency, µM (series often up to 154 µM), for inactives: at the highest dose activation, actives largely listed as activators; further: potency means the concentration at half of the fitted maximal effect; nearly all actives have a fitted effect of over 50% in size
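Setup: EPAC2 100 nM, labeled Rap1B complex 250 nM, free GDP 50 uM. Compound titrations pinned in, brief spin, 5 min room temperature incubation. Kinetic fluorescence read over 30 min, normalized to 6.5 mM cAMP.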
The depositor's hits bear a star; i = inactive; ? = inconclusive; . = no result given; [ ] = dose if it differs, or a comment. Unless noted, the call rests on the fitted dose curve; in most records, active means well fitted curve in the direction sought with a large enough effect; inconclusive means small, poorly fitted or top-dose-only effect, or another doubt; inactive means no such curve, though single readings can be large; an effect the other way counts as inactive or inconclusive.

SMILES	EPAC2 antagonist	TSHR antagonist	PTHR1 agonist	EPAC1 ag	EPAC1 antagonist	EPAC2 ag
Cc1ccc(/C=C(\CCC(=O)O)c2nc3ccccc3s2)cc1[N+](=O)[O-]	-1%	-12	i	27%	79µM*	2%
Cc1cc2ccccn2c1C(=O)c1cccc([N+](=O)[O-])c1	?	-7	-1%	20%	-2%	24%
CC(C)(C)NC(=O)C(c1ccncc1)N(C(=O)Cn1nnc(-c2ccc(F)cc2)n1)c1cccc(F)c1 (stereo not drawn)	3%	-10	10µM*	-10%	-7%	-6%
O=C(Nc1nc(OCC(F)(F)F)cnc1/C=C\c1ccccc1)c1ccccc1	3%	.	-7%	2%	-8%	3%
CC(C)OP(=O)(OC(C)C)C1(NS(=O)(=O)c2ccc(Cl)cc2)C=C(Cl)C(=O)C(Cl)=C1	40µM*	-13	-60%	-19%	-20%	1%
O=C(Nc1cc(Cl)ccc1Cl)c1ccco1	0%	35	-44%	1%	2%	3%
O=C(CC[C@H]1O[C@@H](n2cnc3c(NC(=O)c4ccccc4)ncnc32)[C@H](O)[C@@H]1O)NCc1ccco1	5%	.	-18%	1%	10%	5%
CC(Oc1ccc(Cl)cc1Cl)c1ccn[nH]1 (stereo not drawn)	45µM*	-3	i	-6%	-16%	12%
Clc1cccc(-c2nc3c4ccccc4ccn3c2CC2CCCCC2)c1	0%	.	-4%	-4%	8%	9%
Cc1ccc2c(c1)cc1c(=O)n(CC(=O)N3CCCCC3)nc(C)n12	.	.	i	.	.	.
COc1ccccc1CCC(=O)OCC(=O)Nc1cc(C)nn1-c1ccccc1	2%	-4	-11%	100µM*	-11%	6%
CC1=C(c2ccc(C)c(C)c2)S(=O)(=O)N=C1N1CCC(C(=O)N2CCCCC2)CC1	.	.	-6%	.	.	.
Cc1ccc(N=C2NC(=O)/C(=C/C=C/c3ccco3)S2)cc1	20%	2	-6%	-12%	56µM*	-3%
O=C(Nc1c(-c2ccc3c(c2)OCO3)[nH][nH]c1=O)c1ccccc1	?	.	-16%	-6%	35µM*	28%
Cn1c(O)c(N=NC(=O)c2ccccc2O)c2ccccc21	-16%	-1	-32%	2%	32µM*	3%
CCCCNC(=O)c1sc(=S)n2c1[nH]c(=O)c1ccccc12	?	-74*	-18%[57.5 µM]	1%	?	-17%
CCOC(=O)c1noc2ncn(CC(=O)Nc3ccccc3OC)c(=O)c12	.	.	-19%	.	.	.
COc1cc2nc(N3CCN(C(=O)OCc4ccccc4)C(C(=O)NC(C)(C)C)C3)nc(N)c2cc1OC (stereo not drawn)	.	-22	.	.	.	.
Cc1nc(Nc2cnc(/C=C/c3cc(C(=O)Nc4cccc(C(F)(F)F)c4)ccc3C)cn2)cc(N2CCNCC2)n1	50µM*	-6	i	8%	-22%	?
CC1(C(=O)Nc2ccc(Cl)c(C(F)(F)F)c2)Cc2c(-c3ccc4c(c3)OCO4)ccnc2O1 (stereo not drawn)	-25%	.	-6%	3%	-18%	6%
Cc1ccc2cc3cc(C(=O)N4CCN(c5cccc(C(F)(F)F)c5)CC4)sc3nc2c1	.	.	-17%	.	.	.
CCOc1c(O)ccc(/C=C2\SC(=S)NC2=O)c1[N+](=O)[O-]	56µM*	-21	-31%	-1%	-21%	2%
Cc1ccccc1NC1=C/C(=N\S(=O)(=O)c2ccc(C(=O)O)cc2)c2ccccc2C1=O	50µM*	?	-31%	1%	40µM*	17%
O=C(NC1CCCCC1)c1sc(=S)n2c1[nH]c(=O)c1ccccc12	?	-83*	-19%[57.5 µM]	-2%	-3%	-8%
Nc1ncnc2c1nc(Br)n2[C@@H]1O[C@@H]2COP(=O)(O)O[C@H]2[C@H]1O	2.5µM*	.	-27%	11µM*	1.3µM*	?
SMILES	EPAC2 antagonist	TSHR antagonist	PTHR1 agonist	EPAC1 ag	EPAC1 antagonist	EPAC2 ag
CCOC(CNC(=O)C(=O)Nc1cc2c3c(c1)CCC(=O)N3CCC2)OCC	19%	3	?	2%	14%	11%
N#CC1=C(N)N2C(=C(C#N)C1c1ccc(Br)cc1)Nc1ccccc12 (stereo not drawn)	2%	-79*	-33%	-1%	-7%	1%
CCN(CC)c1c([N+](=O)[O-])c(=O)n(C)c2ccccc12	-21%	-5	-46%	6%	6%	9%
CC(C)OCCCn1c(=O)c2ccccc2n2c(CCC(=O)NC3CCN(Cc4ccccc4)CC3)nnc12	-1%	-125*	i	8%	-23%	5%
COc1ccccc1N(C)S(=O)(=O)c1ccc(C(=O)OCC(=O)Nc2cc(C)on2)cc1	-7%	-5	i	1%	-27%	4%
Cc1ccc(C)c(N2CCN(C(=O)c3cc4cc5ccc(C)cc5nc4o3)CC2)c1	.	.	-28%	.	.	.
N#Cc1c(Nc2ccccc2)[n+]([O-])c2ccc(Cl)cc2[n+]1[O-]	17%	.	i	-2%	-8%	7%
Cc1onc(-c2c(Cl)cccc2Cl)c1COC(=O)c1ccc(Cl)cc1	3.5µM*	-29	-16%	-1%	-11%	7%
CCCCNC(=O)C1(C)CCN1C(=O)c1cc(-c2cccs2)oc1C (stereo not drawn)	-3%	.	-64%	2%	-3%	1%
Cc1cc(NC(=O)CN2C(=O)NC(c3ccccc3)(c3ccc(C)c(C)c3)C2=O)no1 (stereo not drawn)	-22%	54	-26%	3%	-26%	22%
COC(=O)c1ccccc1-c1ccc(/C=N/NC(=O)c2cc3ccccc3o2)o1	-3%	3	-3%	18%	-3%	20%
CC1=CCC2C(=O)N(c3ccc(C(=O)Nc4ccccc4Cl)cc3)C(=O)C2C1 (stereo not drawn)	-13%	-82*	-2%	4%	-5%	23%
COc1ccc(Cl)cc1Nc1cc(C)nc2nc(-c3ccccc3C)nn12	.	.	i	.	.	.
